In assay [1] the test system is PRMT1 (protein arginine N-methyltransferase 1). In words: small molecules binding arginine methyltransferase PRMT1 – biochemical, small-molecule microarray, 635 nm fluorescence, primary screen (AID 1088).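 Note: binding of Prmt1 protein to compounds spotted on small-molecule microarray slides.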 The following applies: higher = more signal.
Assay [2] is described as follows: growth effects on S. cerevisiae YJM789 – YJM789 clinical isolate, OD600, 24 h, basal, primary screen (AID 1089).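 Note: growth of clinical yeast isolate S. cerevisiae YJM 789 seeded 1000 cells per well; test concentration not given here.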 The following applies: higher = more signal, called active from +8 up or from −8 down.
The nature of assay [3]: S. pombe growth modifiers, basal conditions – strain 972, OD600, 24 h, no modulator, primary screen (AID 1090).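 Note: basal condition with compound alone and no growth modifier present; test concentration not given here.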 The conditions noted are these: S. pombe 972 growth, higher = more signal, called active from +8 up or from −8 down.
Assay [4] in a line: budding yeast growth modifiers under rapamycin – strain BY4716, OD600, 96 h, primary screen (AID 1091). Note: test concentration not given here. The following applies: S. cerevisiae BY4716 + rapamycin, higher = more signal, called active from +8 up or from −8 down.
Assay [5] addresses Torsin-1A-interacting protein 2 (Homo sapiens) (UniProt Q8NFQ8). In words: small molecules binding lysate-expressed LULL1 – cell lysate, human LULL1 lysate, 635/667 nm fluorescence, primary screen (AID 1092).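 Note: probe is lysate of COS7 cells overexpressing human LULL1; score merges per-feature 667 nm fluorescence with signal-to-noise.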 The following applies: small-molecule microarray, hLULL1 lysate binding, 635 nm fluorescence; higher = more signal.
The nature of assay [6]: optical density change of DRC41 E. coli – strain DRC41, OD650, 24 h, E. coli filamentation project, primary screen (AID 1093).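 Note: MC1000 strain lacking acrAB efflux and sulA so SOS filamentation is blocked; test concentration not given here.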 The conditions noted are these: E. coli DRC41 growth, higher = more signal, called active from +8 up or from −8 down.
Assay [7] in a line: probe aLefty2 binding to arrayed compounds – biochemical, biotinylated probe, 635/667 nm fluorescence, primary screen (AID 1094).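 Note: score merges spot fluorescence near 667 nm with spot signal-to-noise ratio.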 The following applies: small-molecule microarray, higher = more signal.
The subject of assay [8] is Noggin (protein binding on small-molecule microarray). In words: small molecules binding Noggin protein – biochemical, 635/667 nm fluorescence, primary screen (AID 1095).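 Note: score merges 667 nm feature fluorescence with signal to noise over triplicate slides.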 The conditions noted are these: 635 nm fluorescence, higher = more signal.
Assay [9] concerns the target Neurogenic locus notch homolog protein 3 (Homo sapiens) (UniProt Q9UM47). The experiment in a line: small molecules binding NOTCH3 protein – biochemical, 635/667 nm fluorescence, primary screen (AID 1096). The conditions noted are these: small-molecule microarray, 635 nm fluorescence, higher = more signal.
Assay [10] in a line: probe aEGFR binding to arrayed compounds – biochemical, biotinylated probe, 635/667 nm fluorescence, primary screen (AID 1097).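 Note: probe is a biotinylated anti-EGFR antibody binding compounds printed on slides; score combines fluorescence near 667 nm and signal to noise of each spot.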 The following applies: small-molecule microarray, higher = more signal.
Assay [11] deals with Plasmodium falciparum Sir2 (PF13_0152, Sir2A). In words: Plasmodium falciparum Sir2A binding compounds – biochemical, small-molecule microarray, 635 nm fluorescence, primary screen (AID 1098).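 Note: score merges spot fluorescence intensity with its signal-to-noise ratio.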 The conditions noted are these: fluorescence 635 nm, higher = more signal.
Assay [12] is described as follows: probe aDKK1 binding to arrayed compounds – biochemical, biotinylated probe, 635/667 nm fluorescence, primary screen (AID 1099).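 Note: score merges 667nm spot fluorescence with signal to noise across triplicate slides; reference of the scale not given here.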 The conditions noted are these: small-molecule microarray, higher = more signal.
Assay [13] in a line: probe aCHRDL2 binding to arrayed compounds – biochemical, biotinylated probe, 635/667 nm fluorescence, primary screen (AID 1100). The following applies: small-molecule microarray, higher = more signal.
The nature of assay [14]: change in splice reporter luminescence, either direction, cell-based, HEK293, spliceosome inhibition project, primary screen (AID 1101).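 Note: HEK293 cells carrying a splicing-competent luciferase reporter gene; test concentration not given here.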 The following applies: HEK293 splicing luciferase reporter, 24 h, higher = more signal, called active from +8 up or from −8 down. (In a reporter assay the amount or activity of a reporter protein is the signal.)
For assay [15], the target named is Fibroblast growth factor 10 (Homo sapiens) (UniProt O15520). In words: compounds binding fibroblast growth factor 10 – biochemical, small-molecule microarray, 635 nm fluorescence, primary screen (AID 1102). The following applies: FGF10 binding, fluorescence 635 nm, higher = more signal.
Chain of Fibroblast growth factor 10 (Homo sapiens) (O15520 whole entry, looked up): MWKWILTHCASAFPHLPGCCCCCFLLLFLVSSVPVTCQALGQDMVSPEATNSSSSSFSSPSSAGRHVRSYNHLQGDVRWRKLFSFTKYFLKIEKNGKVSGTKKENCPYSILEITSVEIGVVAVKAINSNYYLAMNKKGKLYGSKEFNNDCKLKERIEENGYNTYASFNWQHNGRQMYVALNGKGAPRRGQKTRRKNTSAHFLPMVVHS
Assay [16] concerns glycogen synthase kinase-3 (GSK3A per assay name; protocol says GSK3B). In words: compounds binding glycogen synthase kinase-3 – biochemical, small-molecule microarray, 635 nm fluorescence, GSK3A, primary screen (AID 1103). Note: the record names both GSK3A and GSK3B. The following applies: fluorescence 635 nm, higher = more signal.
Assay [17] concerns the target Epidermal growth factor receptor (Homo sapiens) (UniProt P00533). In words: compounds binding epidermal growth factor receptor – biochemical, small-molecule microarray, 635 nm fluorescence, primary screen (AID 1104).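 Note: score merges 667 nm emission intensity with spot signal to noise over triplicate slides.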 The conditions noted are these: EGFR binding, higher = more signal.
For assay [18], the target named is Follistatin-related protein 3 (Homo sapiens) (UniProt O95633). In words: compounds binding follistatin-related protein 3 – biochemical, small-molecule microarray, 635 nm fluorescence, primary screen (AID 1105).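 Note: score merges emission near 667 nm and signal to noise per printed spot across three slides.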 The conditions noted are these: FSTL3 binding, higher = more signal.
Chain of Follistatin-related protein 3 (Homo sapiens) (O95633 whole entry, looked up): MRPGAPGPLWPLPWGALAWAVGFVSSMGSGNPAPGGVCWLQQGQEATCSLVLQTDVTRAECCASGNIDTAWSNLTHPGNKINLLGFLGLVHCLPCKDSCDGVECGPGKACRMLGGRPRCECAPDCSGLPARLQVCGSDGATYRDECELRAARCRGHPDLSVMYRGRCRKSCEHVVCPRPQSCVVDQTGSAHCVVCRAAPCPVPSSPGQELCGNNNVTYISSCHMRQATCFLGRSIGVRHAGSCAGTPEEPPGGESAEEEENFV
The target of assay [19] is Dickkopf-related protein 1 (Homo sapiens) (UniProt O94907). In words: small molecules binding DKK1 protein – biochemical, small-molecule microarray, 635 nm fluorescence scan, primary screen (AID 1106).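 Note: score merges emission near 667 nm with signal to noise over three replicate slides.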 The following applies: higher = more signal.
Chain of Dickkopf-related protein 1 (Homo sapiens) (O94907 whole entry, looked up): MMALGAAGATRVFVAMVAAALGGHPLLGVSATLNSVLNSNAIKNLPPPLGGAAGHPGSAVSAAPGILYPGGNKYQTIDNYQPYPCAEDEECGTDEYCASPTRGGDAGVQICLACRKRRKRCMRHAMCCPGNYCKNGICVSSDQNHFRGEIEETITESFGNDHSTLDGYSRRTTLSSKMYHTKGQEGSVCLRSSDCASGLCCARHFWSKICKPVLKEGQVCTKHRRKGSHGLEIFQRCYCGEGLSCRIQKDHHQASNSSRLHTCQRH
Assay [20] deals with Inhibin beta A chain (activin A). The experiment in a line: small molecules binding activin A – biochemical, small-molecule microarray, 635 nm fluorescence scan, primary screen (AID 1107).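 Note: mouse activin A protein probed at 4.33 µg/mL on printed slides; score merges bound-protein fluorescence near 667 nm with spot signal-to-noise.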 The conditions noted are these: INHBA, higher = more signal.

Activity calls are given as the source filed them.

Chain of Torsin-1A-interacting protein 2 (Homo sapiens) (Q8NFQ8 whole entry, looked up): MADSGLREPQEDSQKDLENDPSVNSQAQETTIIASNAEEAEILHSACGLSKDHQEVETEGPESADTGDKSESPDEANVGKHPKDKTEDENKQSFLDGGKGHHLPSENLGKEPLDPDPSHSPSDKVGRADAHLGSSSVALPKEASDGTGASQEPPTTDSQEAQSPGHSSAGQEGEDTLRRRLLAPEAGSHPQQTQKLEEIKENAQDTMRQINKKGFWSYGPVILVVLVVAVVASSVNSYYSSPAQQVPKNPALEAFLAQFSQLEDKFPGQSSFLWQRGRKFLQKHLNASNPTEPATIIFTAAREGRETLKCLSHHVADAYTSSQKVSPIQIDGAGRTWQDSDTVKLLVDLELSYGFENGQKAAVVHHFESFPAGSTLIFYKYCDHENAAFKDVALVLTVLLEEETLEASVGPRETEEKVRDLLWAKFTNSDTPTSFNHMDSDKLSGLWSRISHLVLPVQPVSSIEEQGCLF
Chain of Neurogenic locus notch homolog protein 3 (Homo sapiens) (Q9UM47 whole entry, looked up): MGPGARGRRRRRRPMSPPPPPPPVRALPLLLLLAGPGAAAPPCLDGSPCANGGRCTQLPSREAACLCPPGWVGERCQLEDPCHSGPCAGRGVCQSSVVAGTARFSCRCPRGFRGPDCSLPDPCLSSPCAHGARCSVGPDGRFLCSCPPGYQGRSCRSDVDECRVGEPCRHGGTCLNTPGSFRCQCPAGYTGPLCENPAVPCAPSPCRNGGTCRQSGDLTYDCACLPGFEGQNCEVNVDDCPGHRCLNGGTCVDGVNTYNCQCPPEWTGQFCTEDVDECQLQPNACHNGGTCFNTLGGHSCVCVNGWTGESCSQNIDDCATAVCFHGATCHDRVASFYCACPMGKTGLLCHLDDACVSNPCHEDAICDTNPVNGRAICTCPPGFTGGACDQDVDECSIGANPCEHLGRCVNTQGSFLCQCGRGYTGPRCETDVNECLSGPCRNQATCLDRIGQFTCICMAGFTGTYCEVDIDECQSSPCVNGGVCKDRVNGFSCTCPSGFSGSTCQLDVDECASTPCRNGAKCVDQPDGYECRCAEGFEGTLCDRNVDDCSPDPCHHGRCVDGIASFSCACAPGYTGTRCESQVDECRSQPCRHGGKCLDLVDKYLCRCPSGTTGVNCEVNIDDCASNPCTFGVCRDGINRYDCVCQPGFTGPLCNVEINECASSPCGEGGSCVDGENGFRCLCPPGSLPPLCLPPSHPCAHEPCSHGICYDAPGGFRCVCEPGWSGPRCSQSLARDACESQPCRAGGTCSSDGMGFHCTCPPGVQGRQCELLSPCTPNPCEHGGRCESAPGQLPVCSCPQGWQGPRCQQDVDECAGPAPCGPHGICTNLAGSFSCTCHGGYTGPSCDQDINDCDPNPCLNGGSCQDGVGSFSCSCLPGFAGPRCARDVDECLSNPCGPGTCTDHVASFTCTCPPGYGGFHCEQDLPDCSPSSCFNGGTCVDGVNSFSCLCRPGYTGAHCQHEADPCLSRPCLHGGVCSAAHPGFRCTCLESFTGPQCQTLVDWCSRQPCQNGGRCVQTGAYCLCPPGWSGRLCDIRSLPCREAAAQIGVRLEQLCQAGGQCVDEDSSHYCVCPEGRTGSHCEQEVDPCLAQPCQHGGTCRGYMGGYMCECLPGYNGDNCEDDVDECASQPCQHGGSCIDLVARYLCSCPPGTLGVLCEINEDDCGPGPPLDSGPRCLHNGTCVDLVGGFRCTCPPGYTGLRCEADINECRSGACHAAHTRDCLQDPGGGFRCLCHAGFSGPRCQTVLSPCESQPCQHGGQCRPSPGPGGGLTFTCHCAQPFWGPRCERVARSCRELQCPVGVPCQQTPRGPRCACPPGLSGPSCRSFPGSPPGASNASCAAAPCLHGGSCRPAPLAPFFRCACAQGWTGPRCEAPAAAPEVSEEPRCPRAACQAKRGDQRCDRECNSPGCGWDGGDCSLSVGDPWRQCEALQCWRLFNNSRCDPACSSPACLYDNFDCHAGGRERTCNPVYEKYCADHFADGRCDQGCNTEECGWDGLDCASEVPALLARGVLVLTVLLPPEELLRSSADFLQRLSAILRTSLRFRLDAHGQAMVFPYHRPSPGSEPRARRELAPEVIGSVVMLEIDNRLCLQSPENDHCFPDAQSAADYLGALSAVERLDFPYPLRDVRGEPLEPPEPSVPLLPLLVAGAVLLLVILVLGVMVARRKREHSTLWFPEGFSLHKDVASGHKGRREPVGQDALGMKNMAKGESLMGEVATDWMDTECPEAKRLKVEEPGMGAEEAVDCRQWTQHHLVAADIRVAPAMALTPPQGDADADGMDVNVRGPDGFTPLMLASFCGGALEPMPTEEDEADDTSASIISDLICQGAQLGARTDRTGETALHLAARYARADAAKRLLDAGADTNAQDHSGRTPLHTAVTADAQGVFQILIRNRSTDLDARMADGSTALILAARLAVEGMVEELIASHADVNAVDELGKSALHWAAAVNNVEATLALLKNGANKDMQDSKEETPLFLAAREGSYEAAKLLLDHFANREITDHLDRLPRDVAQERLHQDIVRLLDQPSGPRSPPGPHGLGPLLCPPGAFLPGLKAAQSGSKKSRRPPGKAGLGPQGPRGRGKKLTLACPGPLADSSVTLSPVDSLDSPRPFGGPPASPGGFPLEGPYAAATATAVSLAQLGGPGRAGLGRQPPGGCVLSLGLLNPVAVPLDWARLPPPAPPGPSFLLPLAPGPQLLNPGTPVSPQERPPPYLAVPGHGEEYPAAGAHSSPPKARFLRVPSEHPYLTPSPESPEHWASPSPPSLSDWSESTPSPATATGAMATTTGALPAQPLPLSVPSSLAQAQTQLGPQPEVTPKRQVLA
Chain of Epidermal growth factor receptor (Homo sapiens) (P00533 whole entry, looked up): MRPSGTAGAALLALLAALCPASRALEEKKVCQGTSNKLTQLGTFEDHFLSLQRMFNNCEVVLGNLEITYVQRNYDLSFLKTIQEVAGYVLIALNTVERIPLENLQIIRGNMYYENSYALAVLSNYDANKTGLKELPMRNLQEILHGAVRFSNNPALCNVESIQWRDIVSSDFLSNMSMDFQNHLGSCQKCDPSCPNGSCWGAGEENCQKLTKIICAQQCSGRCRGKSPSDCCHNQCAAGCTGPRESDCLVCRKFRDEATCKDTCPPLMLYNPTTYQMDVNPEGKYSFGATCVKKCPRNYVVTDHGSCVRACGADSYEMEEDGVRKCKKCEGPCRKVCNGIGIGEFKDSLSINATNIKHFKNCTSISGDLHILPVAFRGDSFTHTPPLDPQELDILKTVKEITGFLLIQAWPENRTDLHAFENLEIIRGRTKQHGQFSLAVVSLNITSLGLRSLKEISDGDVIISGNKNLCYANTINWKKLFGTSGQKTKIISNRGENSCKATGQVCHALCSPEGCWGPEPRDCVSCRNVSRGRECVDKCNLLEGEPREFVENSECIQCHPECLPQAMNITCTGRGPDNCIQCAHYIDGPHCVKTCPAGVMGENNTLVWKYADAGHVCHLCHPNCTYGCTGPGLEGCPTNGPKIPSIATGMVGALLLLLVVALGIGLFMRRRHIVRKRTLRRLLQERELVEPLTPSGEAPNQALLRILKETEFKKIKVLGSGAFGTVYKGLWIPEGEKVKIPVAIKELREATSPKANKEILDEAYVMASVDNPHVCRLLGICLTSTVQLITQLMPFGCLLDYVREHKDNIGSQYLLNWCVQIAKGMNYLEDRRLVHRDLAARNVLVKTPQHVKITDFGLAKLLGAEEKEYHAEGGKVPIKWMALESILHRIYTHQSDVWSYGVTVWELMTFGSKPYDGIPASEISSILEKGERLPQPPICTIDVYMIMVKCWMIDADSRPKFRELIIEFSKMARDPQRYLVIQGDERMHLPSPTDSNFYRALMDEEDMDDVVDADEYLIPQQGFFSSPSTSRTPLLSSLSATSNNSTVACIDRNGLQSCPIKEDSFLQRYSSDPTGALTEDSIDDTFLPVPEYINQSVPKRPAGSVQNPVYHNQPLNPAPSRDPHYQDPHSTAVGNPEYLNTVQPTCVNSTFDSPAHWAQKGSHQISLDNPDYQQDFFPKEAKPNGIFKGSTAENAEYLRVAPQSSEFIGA

As to `C=CC[C@H](OC(=O)Nc1ccc(SC)cc1)c1ccc(O)c2ccccc12`, the composite z-score in [1] was 1.54; in [5], 2.8; in [7] it was -0.112; in assay [8], 1.1; in assay [9], 1.1; in [10], -0.128. Further, the composite z-score in assay [11] is 0.731; in assay [12], -0.0313; in assay [13], 0.296; in [15], 0.972; in assay [16], 1.29; in assay [17], 0.961. Further, the figures for the composite z-score in assay [18], in assay [19] and in assay [20] were 1.08, 0.778 and 0.932, respectively. In addition, the z-score was -23.9 (active) in assay [2]; -19.8 (active) in assay [3]; -1.38 (inactive) in [4]; 1.42 (inactive) in assay [6]; -2.98 (inactive) in [14].

Regarding `COc1cc(NN2C(C(O)c3cc(OC)c(OC)c(OC)c3)C=CC3C(=O)N(C)C(=O)C32)cc(OC)c1OC` (stereo not given), the composite z-score in assay [1] was 0.986; in assay [5] it was 3.37; in [7], 0.16; in [8], -0.112; in [9] it was 1.06; in [10], 0.08. Further, the composite z-score in assay [11] was determined as 1.03; in assay [12], 0.171; in assay [13], 0.318; in [15], 0.691; in assay [16] it was 0.984; in assay [17] it was 0.347. The results for the composite z-score in assay [18], in [19] and in assay [20] were 0.34, -0.289 and 0.93, respectively. The z-score in [2] was -0.871 (inactive); in assay [3], -0.724 (inactive); in [4] it was -0.0522 (inactive); in [6], -0.678 (inactive); in assay [14] it was 0.255 (inactive).

`[N-]=[N+]=NCc1ccccc1C[C@@]1(C(N)=O)N=C(c2ccc(OCCCO)cc2)O[C@@H]1c1ccccc1`: the composite z-score is 1.56 in assay [1]; 3.59 in [5]; 0.149 in assay [7]; -0.734 in [8]; -0.15 in assay [9]; -0.108 in assay [10]. Further, the composite z-score was 1.15 in [11]; 0.67 in assay [12]; 1.04 in assay [13]; 0.001 in [15]; -0.238 in assay [16]; -0.892 in [17]. Besides, the results for the composite z-score in [18], in assay [19] and in [20] were -0.443, -1.38 and 0.389, respectively. The z-score is -0.144 (inactive) in assay [2]; 0.0313 (inactive) in assay [3]; 13.3 (active) in assay [4]; -0.412 (inactive) in assay [6]; -1.01 (inactive) in assay [14].

`CC[C@@H]1C=C(C(=O)O)[C@H](c2ccccc2)N1S(=O)(=O)c1ccc(C)cc1`: the composite z-score in [1] came to 0.598; in assay [5], 2.87; in [7] it was 0.262; in assay [8] it was 0.103; in [9], 0.981; in assay [10] it was 0.0638. Besides, the composite z-score in assay [11] was 1.69; in [12], 0.748; in [13], 0.853; in assay [15] it was 0.825; in assay [16] it was 0.52; in assay [17], -0.482. Moreover, the composite z-score is 0.0194 in assay [18], -0.294 in assay [19] and 0.941 in assay [20]. Besides, the z-score in [2] was -1.14 (inactive); in assay [3], 0.231 (inactive); in [4], -0.12 (inactive); in [6] it was -0.749 (inactive); in [14], 0.0795 (inactive).

On to `C=CCNC(=O)[C@@H]1[C@H]2C(=O)O[C@H](c3ccccc3)[C@H](c3ccccc3)N2[C@H](c2ccc(OCCO)cc2)[C@@]12C(=O)N(C(=O)OCCOC)c1ccc(C#Cc3ccc(OC)cc3)cc12`, for which the composite z-score in [1] was 1.49; in [5] it was 3.13; in assay [7], 0.0645; in assay [8], 1.23; in assay [9], 1.05; in [10], -0.0974. Further, the composite z-score worked out at 1.29 in assay [11]; 0.0181 in assay [12]; 0.299 in assay [13]; 0.753 in [15]; 1.27 in assay [16]; 0.356 in [17]. The composite z-score worked out at 1.34 in assay [18], 0.489 in [19] and 0.688 in [20]. The z-score is 1.59 (inactive) in assay [2]; 1.77 (inactive) in assay [3]; 6.26 (inactive) in assay [4]; 0.361 (inactive) in assay [6]; -1.33 (inactive) in assay [14].
